From PubChem BioAssay (NCI)
The panel holds about 83,000 compounds, 20% with a hit somewhere; the sample as a whole holds those more often.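 Growth was measured after 48 h exposure to one concentration of compound in 96-well plates. Values under 10 count as active.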 A number with no mark means an inactive call. The source made the active and inactive calls.

Tests used:
Test in all cases: NCI-60 one-dose screen, 48 h (100 = growth as untreated, 0 = no growth, -100 = all killed)
Details in all cases: 10 µM unless noted
NCI-H23 lung = system: NCI-H23 lung
NCI-H226 lung = system: NCI-H226 lung
NCI-H322M lung = system: NCI-H322M lung
HOP-62 NSCLC = system: HOP-62 NSCLC
NCI-H460 lung = system: NCI-H460 lung
HOP-92 NSCLC = system: HOP-92 NSCLC
NCI-H522 lung = system: NCI-H522 lung
A549/ATCC NSCLC = system: A549/ATCC NSCLC
786-0 renal = system: 786-0 renal
COLO 205 colon = system: COLO 205 colon
DU-145 prostate = system: DU-145 prostate
K-562 leukemia = system: K-562 leukemia
MALME-3M melanoma = system: MALME-3M melanoma
MDA-MB-231 breast = system: MDA-MB-231 breast
RXF 393 renal = system: RXF 393 renal
SF-268 CNS = system: SF-268 CNS
SF-295 CNS = system: SF-295 CNS
SF-539 CNS = system: SF-539 CNS
UACC-257 melanoma = system: UACC-257 melanoma
M14 melanoma = system: M14 melanoma

SMILES	growth (NCI-H23 lung)	growth (NCI-H226 lung)	growth (NCI-H322M lung)	growth (HOP-62 NSCLC)	growth (NCI-H460 lung)	growth (HOP-92 NSCLC)	growth (NCI-H522 lung)	growth (A549/ATCC NSCLC)	growth (786-0 renal)	growth (COLO 205 colon)	growth (DU-145 prostate)	growth (K-562 leukemia)	growth (MALME-3M melanoma)	growth (MDA-MB-231 breast)	growth (RXF 393 renal)	growth (SF-268 CNS)	growth (SF-295 CNS)	growth (SF-539 CNS)	growth (UACC-257 melanoma)	growth (M14 melanoma)
COc1ccc2c(-c3ccc(F)cc3)c(C#N)c(=NC(C)=O)oc2c1	53.8%	89.6%	58.2%	62.8%	23.3%	70.6%	5.83% (active)	53.4%	33.4%	106%	49.6%	8% (active)	53.7%	54.7%	36%	52.7%	37.9%	28.4%	72%	19.8%
O=C(NCCNc1nccc(-c2c(-c3cccc(O)c3)nc3sccn23)n1)c1cccc(C(F)(F)F)c1	81%	88.5%	103%	114%	85.7%	83.8%	48.5%	71.3%	89.3%	71.1%	91.4%	56.2%	0.753% (active)	76.2%	79.9%	86.7%	69.6%	100%	14.4%	17.5%
O=[N+]([O-])c1cccc2cc(S(=O)(=O)O)ccc12	105%	103%	107%	98.8%	110%	85%	83.8%	74.2%	100%	105%	105%	80.7%	102%	105%	122%	104%	104%	99.4%	91.9%	107%
O=[N+]([O-])c1cccc(C(c2ccccc2)c2ccccc2)c1	87.5%	76.9%	90.6%	88.7%	87.5%	63.9%	79.1%	87.7%	97.3%	95.2%	110%	73.7%	97%	83.1%	102%	99.8%	76.7%	101%	102%	97%
CCOC(=O)C1CN(Cc2ccccc2)C(=O)C1=O (stereo not given)	105%	93.3%	94.9%	98.8%	106%	84.3%	98.6%	112%	105%	93.6%	110%	104%	92.8%	115%	112%	101%	105%	93.6%	104%	94.6%
COc1cc(-c2nc(N)n(CC(=O)Nc3ccc(/C(C)=N\O)cc3)n2)cc(OC)c1OC	95.8%	94.8%	94.2%	94.5%	106%	88.2%	60.8%	74.2%	104%	104%	108%	96.1%	96.7%	103%	105%	93.5%	101%	97.1%	63.7%	101%
CC12CCC3C(CCC4CC(O)CCC43C)C1C/C(=C/O)C(=O)O2 (stereo not given)	98.7%	96.6%	107%	99.1%	110%	99.6%	84.2%	100%	111%	105%	108%	102%	134%	106%	99.8%	101%	105%	113%	92.6%	105%
CCCCOc1nc2ccc(Cl)cc2cc1/C=C/C(=O)/C=C/c1ccc(OC)cc1	95.9%	99.6%	95.6%	110%	98.4%	93.4%	77.5%	92.1%	110%	93.1%	93.8%	87%	100%	106%	119%	95.4%	113%	104%	89.7%	66.3%
Cc1ccc(=O)n(-c2ccc(Br)cc2F)c1	98.4%	85.4%	102%	94%	110%	77.3%	104%	98.7%	99.5%	110%	109%	99.4%	101%	103%	103%	104%	100%	98.9%	102%	97.4%
COc1cc(Br)c(-c2nc(-c3ccccc3)c(-c3ccccc3)n2Cc2ccccc2)cc1OC	46.8%	70.4%	75.1%	91.8%	48.9%	45.7%	39.6%	37%	67.9%	30.2%	72.6%	31.5%	57.8%	71.2%	72.2%	67.9%	34.5%	76%	59.2%	53.1%
CNC(=O)NN	98.2%	103%	103%	94.7%	105%	82.5%	104%	98.9%	107%	94.5%	103%	109%	93.7%	108%	108%	111%	99.6%	97%	100%	98.1%
O=C1C(Cl)=C(Nc2cccc3cc4ccccc4nc23)C(=O)c2ccccc21	54.7%	67.2%	51%	45.9%	18.2%	74.9%	22.3%	29.8%	50.1%	12%	44%	27.9%	48.9%	44%	65.2%	45%	53.8%	40.7%	45.6%	56.4%
COc1ccc(OC)c(NCC(=O)n2nc(/C=C\c3ccc(O)c(OC)c3)cc2/C=C\c2ccc(O)c(OC)c2)c1	19.1%	29%	29.5%	11.8%	8.27% (active)	34.5%	-19.3% (active)	21.4%	-7.3% (active)	-46.8% (active)	22.9%	4.4% (active)	23.3%	15.7%	-49.5% (active)	23.1%	24%	0.158% (active)	30.2%	16.5%
COc1ccc(-c2nn(-c3ccc(NC(=O)c4cc(C(F)(F)F)cc(C(F)(F)F)c4)cc3)cc2-c2ccncc2)cc1Cl	72.1%	91.1%	87.4%	67%	57.7%	48.7%	71.2%	59.5%	44.1%	85.6%	76.7%	29%	95.1%	49.3%	-6.8% (active)	68.7%	33.1%	67.7%	78.8%	40.1%
